Assay results: PubChem BioAssay AID1878 (Sanford-Burnham Center for Chemical Genomics, 2009)
Among all 1,000 compounds or so, about 200 (20%) were called active. Not all results are given here. Results with a measured potency or affinity are listed apart. A number with no mark means an inactive call. Cut-off read from the data, not from the text of the source: active = inhibition above about 55%; inactive = the rest.

target: Dual specificity protein phosphatase 3 (Homo sapiens) (UniProt P51452); experiment: VHR1 phosphatase inhibitors, biochemical (AID 1878); conditions: recombinant VHR phosphatase, fluorogenic substrate; at 13.3 µM; stronger effect = higher value
Sequence (P51452 whole entry, looked up): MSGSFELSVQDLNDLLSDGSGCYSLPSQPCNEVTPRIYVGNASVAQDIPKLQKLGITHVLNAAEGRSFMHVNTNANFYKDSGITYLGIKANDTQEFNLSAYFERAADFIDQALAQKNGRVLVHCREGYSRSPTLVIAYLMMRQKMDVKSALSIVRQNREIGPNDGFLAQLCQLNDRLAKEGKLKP

Compound	inhibition
COc1ccc(N=C2C(=O)Nc3ccc(C)c(Br)c32)cc1	7.8%
CCc1ccc(/C=C2/SC(=S)N(CCC(=O)Nc3ccc(C(=O)O)cc3)C2=O)cc1	87.1% (active)
c1ccc(-c2ccnc3nc(N4CCN(c5ccccc5)CC4)nn23)cc1	19%
O=C(NCc1ccc(Cl)cc1)Nc1ccc(F)cc1	0.7%
Cc1cc(C)c(S(=O)(=O)c2cccc(Br)c2C)c(=O)[nH]1	9.5%
CCCCN(Cc1ccco1)C(=O)C1CCCN(c2ncnc3c2nc2n3CCCCC2)C1 (stereo not given)	-4.3%
COc1cccc(C2c3[nH]c4ccccc4c3C[C@H]3C(=O)N(CCCOC(C)C)CC(=O)N23)c1 (stereo not given in full)	10.9%
CC(C)c1cc(N=NC(N)=O)cc(C(C)C)c1O	0.5%
O=C(CN1C(=O)S/C(=C\c2ccc(-c3cc(C(=O)O)ccc3Cl)o2)C1=O)Nc1ccc2c(c1)OCO2	91.9% (active)
O=c1[nH]c(NCCO)nnc1Cc1ccccc1	-18.8%
CN(CCO)CCOCCOc1cccc2ccccc12	-15.7%
O=C(COc1ccc(S(=O)(=O)N2CCOCC2)cc1)N1CCN(c2ccccc2)CC1	7.2%
COC(=O)C1(C)NC(c2ccc(Cl)cc2)C2C(=O)N(c3ccccc3)C(=O)C21 (stereo not given)	-6.5%
CN(CCCNC(=O)CCc1cn(C)c2ccccc12)C1CCCCC1	-3.3%
CCCN1CCN(CCNC(=O)Nc2cc(C)ccc2C)CC1	-9.3%
COC(=O)c1cc(S(=O)(=O)NCCN2CCN(c3ccccc3F)CC2)c[nH]1	17.5%
Cc1cccc(NC(=O)c2cc(-c3ccc(C)c(C)c3O)n[nH]2)c1	8.4%
CN(C(=O)COC(=O)c1cc(-c2ccco2)nc2ccccc12)C1CCS(=O)(=O)C1 (stereo not given)	98.4% (active)
Cc1ccc(S(=O)(=O)N(C)C)cc1NC(=S)N(C)C1CCN(C)CC1	-3.6%
COc1cc2ccccc2cc1C(=O)NC(=S)Nc1cccc(C(=O)O)c1	55% (active)
Cc1ccc(S(=O)(=O)NC(CC(=O)NC2CCCC2)c2ccco2)cc1 (stereo not given)	23.6%
CCOc1ccc2nc(N3CCCC(C(=O)NCCCN4C(C)CCCC4C)C3)sc2c1 (stereo not given)	-12.1%
CC1CCN(CCCNC(=O)C2CCN(S(=O)(=O)N3CCC4(CC3)OCCO4)CC2)CC1	1.6%

Compound	inhibition
CC(C)OCCCNc1ncnc2c1nc1n2CCCC1	-2.4%
Cc1ccccc1-c1nc(CS(=O)(=O)CC(=O)NC2CCCC2)c(C)o1	7.2%
Cn1c2ccccc2c(=O)c2c(=O)n(C3CCCCCC3)c(C3CCCCC3)nc21	95.7% (active)
Cc1cc(Cl)c2oc(C(=O)NC(C)c3ccncn3)c(C)c2c1 (stereo not given)	-5.8%
NS(=O)(=O)c1ccc(NC(=O)c2cccc(N3C(=O)c4ccccc4C3=O)c2)cc1	93.1% (active)
O=C1Nc2ccccc2C1=Nc1ccc(F)cc1	-4.5%
Cc1ccccc1S(=O)(=O)Cc1ccc(C(=O)NCCCN2CCCC2)o1	-7.1%
CCN1C(=O)N(c2ccc(C(C)=O)cc2)S(=O)(=O)c2ccccc21	-4.4%
CC(C(=O)O)N1C(=O)/C(=C/C=C/c2ccco2)SC1=S (stereo not given)	97.9% (active)
O=C(Nc1cccc2ncccc12)c1ccccc1F	-0.8%
Cc1ccc(NC(=O)C2CCN(S(=O)(=O)c3ccc4c(c3)NC(=O)CO4)CC2)cc1	-0.8%
Cc1ccc(C)c(N(CC(=O)NC2CCCC2)C(=O)CNC(=O)c2cccs2)c1	-6.9%
Cc1cc(O)c(C=Nc2ccc(N3CCOCC3)cc2)c(C)c1Cl	0.1%
Cc1ccc(-n2nc3c(=O)n(CCCC(=O)NCc4ccco4)nc(C)c3c2C)cc1	-4.7%
O=C(Nc1ccc(Br)cc1F)c1ccc2nsnc2c1	0.8%
Cc1ccc(Oc2coc3cc(O)ccc3c2=O)cc1	1%
COC(=O)[C@@]1(Cc2ccc(F)cc2)[C@H]2c3cc(C(=O)N4CCCC4)n(CCc4ccccn4)c3C[C@H]2CN1C(=O)c1ccccc1	-0.9%
CC(C)C[C@H](NC(=O)C1CC(=O)N(c2ccc3c(c2)OCO3)C1)C(=O)NC1CCCC1 (stereo not given in full)	-5%
CN(C(=O)COC(=O)c1cc(F)c(F)cc1Cl)c1ccccc1	-7.5%
Cc1ccc(NC(=O)C2CCN(C(=O)c3ccco3)CC2)cc1	-5.8%
COC(=O)c1ccc(CN2CCCC(CNC(=O)Cc3ccc(OC)cc3)C2)cc1 (stereo not given)	-1%
CSCCC1NC(=S)N(Cc2ccccc2)C1=O (stereo not given)	-5.4%
